Not all results are given here.
NPR1 antag – antagonists of human natriuretic peptide receptor Npr1 | P16066 | HEK293 hNpr1 GloSensor cGMP, ANP-stimulated luminescence | Potency, µM (top dose mostly 46.3 µM), for inactives: at the top dose activity change, negative = inhibition, hits mostly inhibitors | actives 1.6% (n = 76,000) | AID 1347048; calls by dose curve; also: % is scaled to controls: 0 for no effect and ±100 for the full control effect; nearly all actives have a fitted effect of over 60% in size
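Compound pre-incubated 30 min at room temperature on GloSensor-loaded HEK293 cells stably carrying hNpr1 and the pGS-40F cGMP biosensor. Stimulation uses hNppA at 0.1 nM final; luminescence is taken at baseline and 20 min post-agonist.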
FLuc inh-1 – blocks purified firefly luciferase enzyme activity. purified P. pyralis luciferase, luminescence, biochemical. Potency, µM (top dose mostly 115 µM), hits mostly inhibitors. actives 2.5% (n = 76,000). AID 1347043; also: % is scaled to controls: 0 for no effect and ±100 for the full control effect; nearly all actives have a fitted effect of over 65% in size
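Luminescence read by CCD imager after adding enzyme (10nM final) to wells holding compound, titrated in qHTS. Substrates 10uM each D-luciferin and ATP; buffer 50mM Tris acetate pH 7.5, 10mM Mg acetate, Tween-20, BSA.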
NIH3T3 tox – kills NIH 3T3 cells | NIH 3T3 viability, CellTiter-Glo ATP luminescence, 48-72 h | Potency, µM (top dose mostly 96.7 µM), without a hit: at the highest dose activity change, negative = cytotoxicity, most hits filed as inhibitors | actives 4.3% (n = 94,000) | AID 1345082; also: % is scaled to controls: 0 for no effect and ±100 for the full control effect; nearly all actives have a fitted effect of over 55% in size
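Cells were seeded at 400 per well, treated with pin-transferred compound, and kept 48 or 72 hr at 37 °C before CellTiter-Glo addition and luminescence imaging of cellular ATP.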
HEK293 tox – cytotoxic compounds in HEK 293 cells | HEK 293 viability, ATP luminescence (CellTiter-Glo), 48-72 h | Potency, µM (titrated, usually from 115 µM), for inactives: at the highest dose activity change, negative = cytotoxicity, actives largely listed as inhibitors | actives 6.6% (n = 94,000) | AID 1345083; also: % is scaled to controls: 0 for no effect and ±100 for the full control effect; nearly all actives have a fitted effect of over 60% in size
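HEK 293 cells at 250 cells/well were exposed to compounds by pintool transfer for 48 or 72 hr at 37 degree Celsius, 5% CO2. Viability was read as ATP-coupled luminescence with CellTiter-Glo after 10 min at room temperature.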
FLuc SDR no ATP – firefly luciferase binding stabilization, ATP absent | Purified FLuc-C-HiBiT, Nano-Glo HiBiT luminescence, no ATP | actives 7.8% (n = 1,300) | AID 1963318 | shares compounds with FLuc inh-1 | Potency, µM (titrated, usually from 32.7 µM), inactives show at the top dose activation (signal gain), usual class: activators; also: nearly all actives have a fitted effect of over 55% in size
FLuc SDR ATP – binders stabilizing firefly luciferase, plus ATP; shares compounds with FLuc inh-1; purified FLuc-C-HiBiT + ATP, HiBiT complementation luminescence; Potency, µM (titrated, usually from 32.7 µM), for inactives: at the top dose activation (gain of signal), actives largely listed as activators; actives 8.7% (n = 1,300); AID 1963319;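 also: signal reports ligand binding via conformational change of the enzyme rather than luciferase catalysis; % of control where 0% means no effect; nearly all actives have a fitted effect of over 55% in size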
FLuc inh-2 – firefly luciferase enzyme inhibition. shares compounds with FLuc inh-1. purified FLuc-C-HiBiT enzyme, luciferin luminescence. Potency, µM (doses to about 32.7 µM), without a hit: at the top dose activity change, negative = inhibition, most hits filed as inhibitors. actives 42% (n = 1,300); also: % is scaled to controls: 0 for no effect and ±100 for the full control effect; nearly all actives have a fitted effect of over 70% in size
Numbers without * were called inactive; i = inactive; ? = inconclusive; / = not tested or not shown; [ ] = remark or other dose. Unless noted, calls follow the shape of the dose curve; as a rule, active = well fitted curve in the direction sought with a large enough effect; inconclusive = small, poorly fitted or top-dose-only effect, or another doubt; inactive = no such curve, though single readings can be large; an effect the other way counts as inactive or inconclusive. Potency is read from the fitted curve at half-maximal effect.

SMILES | NPR1 antag | FLuc inh-1 | NIH3T3 tox | HEK293 tox | FLuc SDR no ATP | FLuc SDR ATP | FLuc inh-2
O=C(c1ccc(Cl)nc1)N1CCCC(C(=O)N2CCC(N3Cc4cccn4C3=O)CC2)C1 (stereo not drawn) | / | / | i | i | / | / | /
CN1CC2(CCN(S(=O)(=O)c3ccc(C#N)cc3)CC2)CC1C(=O)N1CCOCC1 (stereo not drawn) | 1.5% | i | 4.1% | -3.3% | / | / | /
COC[C@@H]1CCCN1Cc1cn(-c2ccccc2)nc1-c1ccc(OC)cc1F | 9.0% | ? | ? | ? | / | / | /
Cc1nn(-c2ccccn2)c(C)c1[C@@H]1C=C[C@@H](NC(=O)NC(C)C)C1 | 0.6%[70.6 µM] | ? | ? | -23.5%[172 µM] | / | / | /
O=C(c1ccccc1F)N1CCc2nc(C3CC3)nc(-c3ccc(Cl)cc3)c2C1 | / | / | ? | -16.9% | / | / | /
Cc1ccc(-c2ncc(NC(=O)c3ccccc3F)cn2)cc1 | ? | 0.562µM* | i | 5.8% | 25.6% | ? | 1.97µM*
CC(C)c1nc2c(c(-c3ccc(Cl)cc3)n1)CCN([S+](=O)([O-])c1cccc(C(F)(F)F)c1)CC2 | / | / | -0.8% | i | / | / | /
CC(=O)N(C1CCOCC1)C1CCN(S(=O)(=O)c2ccc(Br)cc2)CC1 | / | / | -28.8% | -14.7% | / | / | /
COc1ccccc1Nc1ncncc1-c1nc(-c2ccccc2)no1 | -11.5% | i | -10.5% | -9.2% | / | / | /
Cc1ccc(NC(=O)Nc2cccn3nc(C)nc23)cc1 | -8.1% | 7.94µM* | ? | ? | ? | 16.7% | ?
COCCn1c(C)cnc1C1CCN(S(=O)(=O)c2cccc(F)c2)C1 (stereo not drawn) | / | / | -14.3% | 0.3% | / | / | /
CCOC(=O)C1CCN(C(=O)c2ccc3nnc(CC4CC4)n3c2)CC1 | / | / | -7.2% | -0.2% | / | / | /
Cc1ccccc1-c1nn(-c2ccc(F)cc2F)cc1CN1CCCC1CCO (stereo not drawn) | 2.3% | i | -10.8% | ? | / | / | /
CCC(CC)COC(=O)[C@H](C)N[P@](=O)(OC[C@H]1O[C@@](C#N)(c2ccc3c(N)ncnn23)[C@H](O)[C@@H]1O)Oc1ccccc1 | / | / | / | / | 6.7% | 4.7% | -6.1%
COCCCn1c(=O)c(C(=O)N2CCN(c3ncccn3)CC2)nc2cccnc21 | / | / | 2.8% | i | / | / | /
COc1cccc(CC2CN(Cc3ccc(F)cc3OC)CCO2)c1 (stereo not drawn) | -0.7% | i | -33.2% | ? | / | / | /
CCc1nn2c(-c3ccco3)ccnc2c1-c1ccc(F)cc1 | / | / | / | / | 15.2% | 10.2% | ?
COc1ccc(NC(=O)c2cccc3c2CCN3C(=O)c2ccc(F)cc2)cc1 | 3.0% | i | -0.5% | 11.3% | / | / | /
O=C(Cn1cccc1-c1nc(-c2ccc3c(c2)OCO3)no1)Nc1ccccc1 | -1.2% | i | -6.1% | ? | / | / | /
CN(C)C(=O)c1cccc2c1CCN2C(=O)C1CC1 | 14.2% | i | -10.5% | 6.4% | / | / | /
COc1ccc(CC(=O)Nc2ccc3n(c2=O)C[C@H]2C[C@@H]3CN(C(=O)c3ccc4ccccc4c3)C2)cc1 | -11.7% | i | ? | -28.2% | / | / | /
CC(=O)N1CCN(C(=O)C2CCc3nnc(C4CCN(C(=O)NC(C)(C)C)CC4)n32)CC1 (stereo not drawn) | / | / | -18.2% | -18.7% | / | / | /
COc1ccc(CNC(=O)N2CCC(Cc3ncc(C)n3C3CC3)C2)cc1 (stereo not drawn) | / | / | -32.5% | -17.3% | / | / | /
CCOc1ccc(NC(=O)CCc2c(C)nc3cc(-c4ccc(Cl)cc4)nn3c2C)cc1 | / | / | / | / | 21.9% | 0.989µM* | 2.79µM*
Cc1ccccc1S(=O)(=O)N1CCC(CCC(=O)O)CC1 | -0.9% | i | i | -0.5% | / | / | /
CCNC(=O)N1CC(C(=O)N2CCCC(C(=O)OCC)C2)CC(c2ccc(F)c(C)c2)C1 (stereo not drawn) | -1.7% | i | ? | -26.6% | / | / | /
CN(C)CC(=O)N1Cc2ccccc2CC2(CCCN(CC3CCNC3)C2)C1 (stereo not drawn) | / | / | 1.9% | i | / | / | /
Fc1ccc(Cc2cn3cc(-c4ccc(Cl)cc4)nc3s2)cc1 | / | / | / | / | 16.3% | 14.1% | ?
